Some test systems named below: T-47D breast; BT-549 breast; MDA-MB-435 melanoma; SW-620 colon; MCF7 breast; HCT-116 colon; HCC-2998 colon; KM12 colon.
Assay in all cases: NCI-60 one-dose screen, 48 h (100 = growth as untreated, 0 = no growth, -100 = all killed)
Holding throughout (details): 10 µM unless noted

This is part of a sample that, as a whole, favours compounds with a hit. Of some 83,000 tested, about 20% had one in any assay.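 Cells were grown in 96-well plates and exposed to the test compound at a single concentration for 48 hours; results are reported as percent growth, with values below 10 considered active.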 A number with no mark means an inactive call. Active and inactive are the calls of the source.

As to `COc1ccc(/C=C/c2cc(N3CCOCC3)c3cc(F)c(F)cc3n2)cc1OC`, the growth in the assay on T-47D breast was 37.9%; in the assay with BT-549 breast it was 45.2%; in the assay on MDA-MB-435 melanoma, 51%; in the assay on SW-620 colon, 45.8%; in the assay with MCF7 breast it was 22.1%; in the assay with HCT-116 colon, 24.5%. Further, the growth in the assay with HCC-2998 colon is 29%; with KM12 colon it was 33.3%.
With `CC1=NN2C(=NC3=C(CCC/C3=C\c3ccc(Cl)cc3)C2c2ccc(Cl)cc2)S1` (centres undefined), the growth with T-47D breast was 89.1%; in the assay on BT-549 breast, 97.9%; with MDA-MB-435 melanoma, 45.8%; in the assay on SW-620 colon, 97.3%; in the assay on MCF7 breast, 24.2%; in the assay on HCT-116 colon it was -37.2% (active). For the same compound, in the assay with HCC-2998 colon, the growth is 80.6%.
Turning to `CC(C(=O)n1cc(-c2ccccc2)c(-c2ccccc2)c1)c1ccccc1` (centres undefined), the growth in the assay on T-47D breast was 93.4%; with BT-549 breast, 117%; in the assay on MDA-MB-435 melanoma, 104%; with SW-620 colon it was 111%; in the assay with MCF7 breast it was 100%; in the assay with HCT-116 colon, 99.8%.
Take `COc1cc(Cn2c(SCC(=O)Nc3cc(OC)c(OC)c(OC)c3)nc3ccccc3c2=O)cc(OC)c1OC`: the growth is 77% with T-47D breast; 65.2% in the assay with BT-549 breast; 102% in the assay with MDA-MB-435 melanoma; 91.7% in the assay with SW-620 colon; 95.3% with MCF7 breast; 58.3% in the assay with HCT-116 colon. Besides, the growth in the assay with HCC-2998 colon was 124%.
For the compound `COc1cc(-n2nc(C(=O)Nc3ccc(C(=O)O)cc3)nc2-c2ccccc2)cc(OC)c1OC`, the growth in the assay on T-47D breast is 79%; in the assay on BT-549 breast, 105%; in the assay with MDA-MB-435 melanoma it was 113%; in the assay on SW-620 colon, 101%; with MCF7 breast, 93.5%; in the assay on HCT-116 colon, 91.7%. For the same compound, the growth in the assay on HCC-2998 colon is 97.9%; in the assay on KM12 colon, 105%.
Take `CCN(CC)P(=O)(N(CC)CC)N(CCCSC/C=C(\C)CC/C=C(\C)CCC=C(C)C)CCCN1CCN(C)CC1`: the growth in the assay with T-47D breast is 88.9%; in the assay with BT-549 breast it was 102%; in the assay on MDA-MB-435 melanoma, 100%; with SW-620 colon, 101%; with MCF7 breast it was 97.6%; in the assay with HCT-116 colon, 97.1%.
As for `O=C(O)c1ccc(-n2c(=O)c3ccccc3c3ccccc3c2=O)cc1`, the growth with T-47D breast was 92.8%; in the assay with BT-549 breast, 107%; with MDA-MB-435 melanoma, 103%; in the assay with SW-620 colon, 110%; in the assay with MCF7 breast, 96.3%; with HCT-116 colon, 104%. In addition, the growth in the assay on HCC-2998 colon was 110%.
For the compound `CCN(CC)CCC(=O)c1cccc2ccccc12`, the growth with T-47D breast is 85.1%; in the assay on BT-549 breast it was 110%; in the assay with MDA-MB-435 melanoma it was 108%; with SW-620 colon, 104%; in the assay on MCF7 breast, 63.9%; in the assay with HCT-116 colon it was 109%. Moreover, the growth with HCC-2998 colon was 97.1%.
For the compound `O=C(Nc1ccc(F)cc1)c1cc([N+](=O)[O-])ccc1O`, the growth in the assay with T-47D breast is 56%; in the assay with BT-549 breast it was 81.5%; in the assay with MDA-MB-435 melanoma it was 72.2%; in the assay with SW-620 colon, 76.5%; in the assay with MCF7 breast, 61.5%; in the assay on HCT-116 colon, 66.8%. For the same compound, the growth in the assay on HCC-2998 colon is 63.9%.
Take `Cc1cc(Nc2nc(-c3ccc(F)cc3)nc3ccccc23)n[nH]1`: the growth in the assay with T-47D breast was 29.3%; in the assay with BT-549 breast it was 72.9%; in the assay with MDA-MB-435 melanoma, 31.2%; in the assay on SW-620 colon, 48.8%; in the assay with MCF7 breast it was 23.8%; in the assay on HCT-116 colon, 28.5%. Also, in the assay on HCC-2998 colon, the growth is 67.3%.
With `c1cc(-c2ccc3c(c2)OCO3)n2nccc2n1`, the growth in the assay with T-47D breast was 88.2%; in the assay on BT-549 breast, 101%; in the assay on MDA-MB-435 melanoma it was 98.2%; in the assay with SW-620 colon, 105%; in the assay on MCF7 breast it was 89.9%; in the assay on HCT-116 colon it was 102%. The growth in the assay on HCC-2998 colon was 86.9%.
For the compound `COc1ccc(/C=C/c2nc(N3CCOCC3)c3cc(F)c(F)cc3n2)cc1OC`, the growth in the assay on T-47D breast is 6.31% (active); in the assay on BT-549 breast, 33.4%; in the assay on MDA-MB-435 melanoma, 15.8%; in the assay with SW-620 colon, 55.5%; in the assay on MCF7 breast, 15.9%; with HCT-116 colon, 38.7%. Further, in the assay with HCC-2998 colon, the growth is 38.2%.
As to `O=S=Nc1ccc([N+](=O)[O-])cc1`, the growth with T-47D breast is 76.2%; in the assay with BT-549 breast it was 91.8%; in the assay on MDA-MB-435 melanoma it was 95.5%; in the assay on SW-620 colon, 93.4%; in the assay on MCF7 breast, 95.7%; with HCT-116 colon, 94%. In addition, in the assay with HCC-2998 colon, the growth is 93.5%.
Consider `NC(=O)NC(=O)/C=C/C(=O)OCCCl`, for which the growth was 69% with T-47D breast; 106% with BT-549 breast; 101% with MDA-MB-435 melanoma; 102% with SW-620 colon; 92.2% in the assay on MCF7 breast; 104% in the assay on HCT-116 colon.
Take `Cc1ccc(S(=O)(=O)NCCCNc2nccc(-c3c(-c4ccccc4)nc4sccn34)n2)cc1`: the growth is 39.9% with T-47D breast; 38.9% with BT-549 breast; 34% with MDA-MB-435 melanoma; 58.1% with SW-620 colon; 42.8% with MCF7 breast; 15.2% with HCT-116 colon.
In the case of `COc1ccc(Cl)cc1NC(N)=S`, the growth in the assay with T-47D breast was 96.3%; in the assay on BT-549 breast it was 107%; in the assay with MDA-MB-435 melanoma, 104%; with SW-620 colon, 104%; in the assay with MCF7 breast, 96.2%; in the assay on HCT-116 colon, 102%. Also, the growth with HCC-2998 colon is 102%.
For `Cc1nc2sccn2c1-c1csc(Nc2ccccc2Cl)n1`, the growth with T-47D breast is 41%; with BT-549 breast, 40.6%; with MDA-MB-435 melanoma, 2.78% (active); with SW-620 colon, 33.1%; in the assay on MCF7 breast, 33.9%; in the assay with HCT-116 colon, 27.8%.
`COc1cc(OC)c(C(=O)/C=C/c2cccc(C#N)c2)c(OC)c1`: the growth was 4.14% (active) in the assay on T-47D breast; -3.25% (active) in the assay with BT-549 breast; 7.3% (active) in the assay on MDA-MB-435 melanoma; 6.58% (active) in the assay on SW-620 colon; 15% in the assay with MCF7 breast; 2.91% (active) in the assay on HCT-116 colon. Also, the growth is 14.4% in the assay on HCC-2998 colon and 6.41% (active) in the assay on KM12 colon.

For the origin of these results see PubChem BioAssay (NCI).
